The source made the active and inactive calls. The calls were made as follows: active = hit-call score of the fitted dose curve at least 0.9, where 1 is the maximum; inactive = score below 0.9.
Target: Hepatocyte nuclear factor 3-beta (Homo sapiens) (UniProt Q9Y261)
Assay: ATG_FoxA2_CIS: Attagene CIS-FACTORIAL HepG2 Assay for human Forkhead box A2 (FOXA2) (AID 2282942)
Conditions: HepG2 cis-reporter transcription factor activity, 24 h; actives raise or lower the signal
Experimental: ATG_CIS is a cell-based, multiplexed-readout assay that uses HepG2, a human liver cell line, with measurements taken at 24 hours after chemical dosing in a 24-well plate.ATG_FoxA2_CIS is one of 52 assay component(s) measured or calculated from the ATG_CIS assay. It is designed to make measurements of mRNA induction, a form of inducible reporter, as detected with fluorescence intensity signals by Reverse transcription polymerase chain reaction (RT-PCR) and Capillary electrophoresis technology.Data from the assay component ATG_FoxA2_CIS was analyzed into 1 assay endpoint. This assay endpoint, ATG_FoxA2_CIS, was analyzed with bidirectional fitting relative to DMSO as the negative control and baseline of activity. Using a type of inducible reporter, measures of mRNA for gain or loss-of-signal activity can be used to understand the reporter gene at the transcription factor-level as they relate to the gene FOXA2. Furthermore, this assay endpoint can be referred to as a primary readout, because this assay has produced multiple assay endpoints where this one serves a reporter gene function. To generalize the intended target to other relatable targets, this assay endpoint is annotated to the dna binding intended target family, where the subfamily is forkhead box protein.
Human liver HepG2 cells are transiently transfected with multiple reporter transcription units (MRTUs) in 6-well plates using FuGene 6 reagent (Roche; 3 ml FuGene/1 mg DNA). The MRTU constructs are regulated by a cis-regulating element (promoter). […] A major difference between the CIS and TRANS system is that in CIS activities of endogenous TFs are measured, whereas the TRANS assay evaluates changes in activities of exogenous, chimeric NR-Gal4 proteins. […] At the end of 24 hour incubation, total RNA was isolated using TriZol reagent (Invitrogen). The isolated RNA is then reverse-transcribed using oligo(dT) primer and Mo-MLV reverse transcriptase (Invitrogen) with DNAse I (Ambion) treatment for 30 min. The one-tenth of the produced cDNA was amplified by PCR using Taq DNA polymerase (Invitrogen) and two reporter sequence-specific primers. The PCR products were fluorescently labeled by primer extension with 6-arboxyfluorescein (6-FAM) 5'-labeled reporter sequence-specific primer (2 min at 95 C, 20 s at 68 C and 10 min at 72 C) and these products were digested with 5U of HpaI (New England Biolabs) for 2h at 37 C. The fragments were purified using Qiaquick PCR columns (Qiagen), analyzed on an ABI 3130xL genetic analyzer (Applied Biosystems) with peak positions identified by using a set of X-rhodamine (ROX)-labeled MapMarker1000 molecular weight standards (BioVentures). The raw capillary electrophoresis data was processed using Attagraph software (Attagene).

Sequence of Hepatocyte nuclear factor 3-beta (Homo sapiens) (Q9Y261 whole entry, looked up): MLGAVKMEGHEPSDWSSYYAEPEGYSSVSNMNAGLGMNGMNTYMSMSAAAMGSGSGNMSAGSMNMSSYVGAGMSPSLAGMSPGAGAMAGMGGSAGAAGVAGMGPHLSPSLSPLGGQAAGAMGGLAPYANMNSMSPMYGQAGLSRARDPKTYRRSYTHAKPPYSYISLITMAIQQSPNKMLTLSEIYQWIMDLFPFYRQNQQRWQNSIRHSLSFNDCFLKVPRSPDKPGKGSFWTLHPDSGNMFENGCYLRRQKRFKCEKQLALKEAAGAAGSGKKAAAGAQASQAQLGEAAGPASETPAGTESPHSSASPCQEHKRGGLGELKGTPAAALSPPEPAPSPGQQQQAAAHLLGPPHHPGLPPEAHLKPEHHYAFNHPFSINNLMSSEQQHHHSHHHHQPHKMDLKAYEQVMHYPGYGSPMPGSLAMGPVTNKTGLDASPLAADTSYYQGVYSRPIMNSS

Row | Structure (SMILES) | outcome
1 | CC1=C(C)S(=O)(=O)CCS1(=O)=O | inactive
2 | CC(N)=O | inactive
3 | Cc1occc(=O)c1O | inactive
4 | CC(=O)OCC(COC(C)=O)OC(C)=O | inactive
5 | CCCCC(CC)COC(=O)CCCCCCCC(=O)OCC(CC)CCCC (stereo not given) | inactive
6 | CCCCc1nc2cccnc2n1Cc1ccc(-c2ccccc2-c2nnn[nH]2)cc1 | inactive
7 | CC(C)c1cccc(C(C)C)c1NC(=O)NS(=O)(=O)c1cc(C(C)(C)O)co1 | inactive
8 | CS(=O)(=O)c1ccc([C@@H](C[C@H]2CCC(=O)C2)C(=O)Nc2cnccn2)cc1Cl | inactive
9 | O=C(Oc1ccccc1)c1cccc(C(=O)Oc2ccccc2)c1 | inactive
10 | CCN(CC)CCOc1ccc(C(=C(Cl)c2ccccc2)c2ccccc2)cc1 | inactive
11 | CSc1ccc(Oc2ccc(S(N)(=O)=O)cc2CN(C)C)cc1C | inactive
12 | CC(C)NCC(O)c1ccc(O)c(O)c1 (stereo not given) | inactive
13 | NC=O | inactive
14 | CCCCCCCCCC[N+](C)(C)[O-] | inactive
15 | O=Cc1ccccc1C=O | inactive
16 | O=[Si]=O | inactive
17 | COc1ccc(C(=O)Nc2nc3ccccc3c(NCc3ccccc3)c2C#N)cc1 | inactive
18 | Nc1nc(=S)c2[nH]cnc2[nH]1 | inactive
19 | S=c1[nH]c2ccccc2s1 | inactive
20 | CC(=O)O[C@]1(C(C)=O)CC[C@H]2[C@@H]3C=C(Cl)C4=CC(=O)[C@@H]5C[C@@H]5[C@]4(C)[C@H]3CC[C@@]21C | inactive

Row | Structure (SMILES) | outcome
21 | COc1ccc(OC(F)(F)F)cc1CN[C@H]1CCCN[C@H]1c1ccccc1 | inactive
22 | CN(C)C(=O)NC1(c2ccccc2)CCN(CC[C@@]2(c3ccc(F)c(F)c3)CN(C(=O)c3ccccc3)CCO2)CC1 | inactive
23 | Cc1cn([C@H]2C=C[C@@H](CO)O2)c(=O)[nH]c1=O | inactive
24 | CCCCCCCCCCCCCCCCO | inactive
25 | CCc1nc(N)nc(N)c1-c1ccc(Cl)cc1 | inactive
26 | N[C@@H](Cc1c[nH]c2ccccc12)C(=O)O | inactive
27 | CCc1cc(C2=C(C(=O)O)N(c3ccccc3C(F)(F)F)S(=O)(=O)c3ccccc32)cc2c1OCO2 | inactive
28 | CO[C@@H]1COCC[C@@H]1N[C@@H]1CC[C@@](C(=O)N2CCc3ncc(C(F)(F)F)cc3C2)(C(C)C)C1 | inactive
29 | CCCCC(CC)CO (stereo not given) | inactive
30 | Cn1cnc2c1c(=O)[nH]c(=O)n2C | inactive
31 | O=C(N[C@@H](c1ccccc1)[C@@H]1CCCCN1)c1cccc(C(F)(F)F)c1Cl | inactive
32 | Oc1ccc(O)cc1 | inactive
33 | Cc1cc(SC2=C(O)C[C@@](CCc3ccc(N)cc3)(C(C)C)OC2=O)c(C(C)(C)C)cc1CO | inactive
34 | O=C1NC(=O)C(c2ccccc2)(c2ccccc2)N1 | inactive
35 | CC(C)OC(=O)C(C)(C)Oc1ccc(C(=O)c2ccc(Cl)cc2)cc1 | inactive
36 | C=CCc1ccc(OC)c(OC)c1 | inactive
37 | O=C(O)c1[nH]n(-c2ccc(S(=O)(=O)O)cc2)c(=O)c1N=Nc1ccc(S(=O)(=O)O)cc1 | inactive
38 | CC(C)COC(=O)CCCCC(=O)OCC(C)C | inactive
39 | O=C1O[C@H]([C@H](O)CO)C(O)=C1O | inactive
40 | O=C(NS(=O)(=O)/C=C/c1cccs1)c1ccc(F)cc1Br | inactive
